HIF activator: HIF pathway transcriptional activators, primary screen, cell-based, U2OS HRE-luciferase, luminescence. activation, % at 7.5 µM (by protocol). U2OS HRE-luciferase reporter; normalized: DMSO 0%, desferrioxamine 100%. AID 1910, 2009. 300,000 tested, 0.32% active;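 active = mean activation of at least 10% of the iron chelator positive control signal, with at least half of replicates also reaching 10%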
Statin myotox sup: suppressors of statin myotoxicity in C2C12 myotubes, primary screen, cell-based, single point, plate reader; AID 602340, 2012; C2C12 myotubes + simvastatin, ATP luminescence, 48 h; scaled: DMSO 0, geranylgeraniol control 100; rescue of ATP level, % at 7.49 µM; 330,000 tested, 0.78% active;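 active = mean ATP rescue above about 67%, or every replicate alone reaching that limit, limit read from the data, passing the limit was not always enough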;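 also: myotubes were challenged with 10 µM simvastatin during compound exposure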
AI-2 QS mod: Vibrio harveyi AI-2 quorum sensing modulators, primary screen, JMH597 strain, luminescence/OD600 ratio; activity change, % at 7.5 µM; Vibrio harveyi JMH597 AI-2 luminescence/OD600 ratio, 9 h; hits give low values; strain lacks LuxN and CqsS sensors; 0 = neutral-control median; 300,000 tested, 0.4% active; AID 2094, 2009; in the data active = activity change below about -75%, passing the limit was not always enough;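 also: luminescence divided by OD600 gain over 9 h not by final OD600 alone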
PGC1a acetyl inh: inhibitors of PGC1a acetylation signal, primary screen, cell-based, U2OS, AlphaScreen, inhibitor mode; AlphaScreen anti-acetyl-lysine; with virally co-expressed GCN5 acetyltransferase; inhibition, % at 15.6 µM; 350,000 tested, 0.17% active; AID 651687, 2012;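 active = every replicate shows inhibition of at least 40%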;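 also: 0% = neutral control wells and 100% = positive control wells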
Rce1 inh: yeast Rce1p protease inhibitors, primary screen, biochemical, fluorescence, cell-free homogeneous | calls only | 290,000 tested, 0.27% active | CAAX prenyl protease 2 (Saccharomyces cerevisiae (strain ATCC 204508 / S288c)), Q03530 | yeast membranes, quenched prenylated peptide cleavage fluorescence;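 active = fall in fluorescence gain of 50% or more versus controls, with final raw signal at or below 3038400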;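 also: plate controls were neutral control wells for no effect and wells lacking membranes for full effect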
Target sequence (Q03530 whole entry, looked up): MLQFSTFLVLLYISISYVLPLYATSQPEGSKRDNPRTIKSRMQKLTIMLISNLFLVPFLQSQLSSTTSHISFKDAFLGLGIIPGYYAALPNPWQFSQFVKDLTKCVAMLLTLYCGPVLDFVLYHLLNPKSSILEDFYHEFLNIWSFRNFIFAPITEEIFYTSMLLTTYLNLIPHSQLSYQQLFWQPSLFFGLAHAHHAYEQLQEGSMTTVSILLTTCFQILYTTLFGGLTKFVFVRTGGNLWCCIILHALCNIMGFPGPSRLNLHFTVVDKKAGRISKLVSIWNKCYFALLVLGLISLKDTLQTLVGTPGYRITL
Numbers without * were called inactive. In the library only some 1.3% were active in any assay of this set; here they are far more common.

For CC(C)(C)NC(=O)CN(C(=O)Cn1nnc(-c2ccccc2F)n1)c1cccc2c1CCCC2 the results were HIF activator -0.4, Statin myotox sup 153.4*, AI-2 QS mod 25.4, PGC1a acetyl inh -6.0 and Rce1 inh inactive.
`O=C(Cc1ccc(F)cc1)Nc1ccc(S(=O)(=O)N2CCCC2)cc1` gave HIF activator 0.6, Statin myotox sup 8.1, AI-2 QS mod -47.3, PGC1a acetyl inh 4.5 and Rce1 inh inactive.
Screening Cc1ccc(Cl)cc1N1CCN(CC(O)COCc2ccco2)CC1 (configuration not stated) returned HIF activator 194.3*, AI-2 QS mod 14.0 and Rce1 inh inactive.
Screening O=c1nc(N/N=C/c2ccccn2)cn[nH]1 returned HIF activator 7.5 and AI-2 QS mod -88.2*.
Screening C/C=C/c1ccc([C@@H]2[C@H](CO)N(C(=O)CC)C23CN(S(=O)(=O)CC)C3)cc1 returned PGC1a acetyl inh 7.8.
`COc1ccc(CN(CCC#N)C(=S)NC(=O)c2ccccc2)cc1` gave HIF activator 0.2, Statin myotox sup 114.0*, AI-2 QS mod 2.4, PGC1a acetyl inh -2.3 and Rce1 inh inactive.
Screening C[C@@H]1CN([C@H](C)CO)C(=O)c2cc(NS(=O)(=O)c3cccs3)ccc2O[C@@H](C)CCCCO[C@@H]1CN(C)Cc1ccc(C(F)(F)F)cc1 returned Statin myotox sup 91.7* and PGC1a acetyl inh -7.6.
`CCOC(=O)/C(=N\Nc1cccc(C(F)(F)F)c1)N1CCOCC1` gave HIF activator 707.6*, AI-2 QS mod 23.1 and Rce1 inh inactive.
Screening CC(C)(C)OC(=O)NCCOCCOCCNc1ncnc2ccc(Br)cc12 returned PGC1a acetyl inh 16.7.
`CC(=O)Nc1ccc(C(=O)Cn2nnc3ccccc3c2=O)cc1` gave HIF activator 0.9, AI-2 QS mod 19.2 and Rce1 inh inactive.
S=c1sc2c(Cl)ncnc2n1-c1ccccc1 was read as HIF activator -8.4, Statin myotox sup 3.2, AI-2 QS mod 6.7, PGC1a acetyl inh 64.0* and Rce1 inh inactive.
`O=C(CCSc1nc(-c2ccco2)cc(C(F)(F)F)n1)Nc1ccc2c(c1)OCO2` gave HIF activator -0.3, Statin myotox sup 96.3*, AI-2 QS mod 9.3, PGC1a acetyl inh -5.4 and Rce1 inh inactive.
Screening Cc1ccc(O)c(NC(=O)C2CCCCC2)c1 returned HIF activator 1.1, AI-2 QS mod 13.9, PGC1a acetyl inh 0.2 and Rce1 inh inactive.
For CCCN(CCC)C(C)C(=O)NCC1(c2ccccc2)CCCC1 (configuration not stated) the results were HIF activator 719.3*, AI-2 QS mod 42.1 and Rce1 inh inactive.
CN(C(=O)COC(=O)c1cc([N+](=O)[O-])ccc1Sc1ccccc1)C1CCS(=O)(=O)C1 (configuration not stated) was read as HIF activator 0.1, Statin myotox sup 1.6, AI-2 QS mod -51.8, PGC1a acetyl inh -9.3 and Rce1 inh active.
CN(C)CCCNC(=O)[C@H]1[C@H](CO)[C@H]2Cn3c(ccc(-c4cccnc4)c3=O)[C@@H]1N2C(=O)CC1CC1 was read as Statin myotox sup -3.3.
For Cc1ccc(/C=N/NC(=O)c2nnn(-c3nonc3N)c2C(C)C)o1 the results were HIF activator -0.1, Statin myotox sup 1.2, AI-2 QS mod 20.1 and Rce1 inh active.
Screening C[C@@H]1CCCCO[C@H](CN(C)S(=O)(=O)c2ccc(Cl)cc2)[C@@H](C)CN([C@@H](C)CO)C(=O)c2cc(NC(=O)c3ccncc3)ccc2O1 returned PGC1a acetyl inh -5.4.
CC(SCc1cn2cc(Cl)ccc2n1)C(=O)O (configuration not stated) was read as HIF activator 0.3, Statin myotox sup 107.8*, AI-2 QS mod 6.1, PGC1a acetyl inh 4.4 and Rce1 inh inactive.
Screening Nc1nn(S(=O)(=O)c2cccc3nsnc23)cc1-c1ccc(Br)cc1 returned HIF activator 0.2, Statin myotox sup 95.5*, AI-2 QS mod 13.1, PGC1a acetyl inh -13.6 and Rce1 inh inactive.
For CCCCNC(=O)c1ccc(CS(=O)(=O)c2cccc(C(F)(F)F)c2)o1 the results were HIF activator -0.8, Statin myotox sup 143.9*, AI-2 QS mod 18.2, PGC1a acetyl inh -11.2 and Rce1 inh inactive.
`CCCNC(=O)N1CC2(CN(C(=O)Nc3cccc(F)c3)C2)c2c(n(C)c3cc(OC)ccc23)[C@@H]1CO` gave PGC1a acetyl inh -6.0.
`C[C@H](CO)N1C[C@H](C)[C@H](CN(C)S(=O)(=O)c2ccc(F)cc2)Oc2ccc(NC(=O)Nc3ccccc3)cc2C1=O` gave Statin myotox sup -4.9 and PGC1a acetyl inh -5.1.
`COc1ccc2c3c(n(C)c2c1)[C@@H](CO)N(C(=O)Nc1ccccc1F)CC31CCN(C(=O)c2ccccc2)CC1` gave PGC1a acetyl inh 0.2.
For Cc1[nH]c(-c2ccccn2)nc(=S)c1Cl the results were HIF activator 0.7, AI-2 QS mod -88.2*, PGC1a acetyl inh 8.5 and Rce1 inh inactive.
For C[C@@H]1CN([C@H](C)CO)C(=O)Cc2cc(NC(=O)Nc3ccccc3)ccc2O[C@H]1CN(C)C(=O)Nc1ccccc1 the results were Statin myotox sup -14.0.
Cc1ccccc1S(=O)(=O)N1CC(=O)N2[C@H](CO)[C@@H](c3ccc(C#CC4CC4)cc3)[C@@H]2C1 was read as PGC1a acetyl inh -1.9.
Screening CS(=O)(=O)Nc1ccc(C(=O)Nc2ccccc2C(=O)N2CCCC2)cc1 returned HIF activator 0.0, Statin myotox sup 90.1*, AI-2 QS mod 26.1 and PGC1a acetyl inh 17.5.
For Cn1cc(CN2CCC(C(=O)Nc3cccc(-c4cscn4)c3)CC2)cn1 the results were HIF activator 73.2*, Statin myotox sup 3.1, AI-2 QS mod 1.9, PGC1a acetyl inh 5.1 and Rce1 inh inactive.
COc1ccc(C#Cc2cnc3c(c2)C(=O)N([C@H](C)CO)C[C@H](C)[C@H](CN(C)C(=O)Nc2cccc(OC)c2)O3)cc1 was read as Statin myotox sup 9.6 and PGC1a acetyl inh 8.6.
Screening C[C@@H]1CN([C@@H](C)CO)C(=O)c2cc(NC(=O)Cc3cn(C)c4ccccc34)ccc2O[C@@H]1CN(C)Cc1ccc(C(=O)Nc2ccccc2N)cc1 returned Statin myotox sup 43.5 and PGC1a acetyl inh 1.7.

Bioassay records (PubChem BioAssay)
